# CtBP-E1A blk = qHTS Assay for Inhibitors of the CtBP/E1A Interaction; CtBP / adenovirus E1A interaction (AlphaScreen); AlphaScreen GST-E1A/His-CtBP binding, 1536-well; hits give low values; activity change, % (test concentration not listed); 0.49% of 340,000 active; AID 651724, 2012; also: % is scaled to controls: 0 for no effect and ±100 for the full control effect
#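 GST-E1A and His-tagged CtBP (125 nM each as 5X stock) were preincubated with pin-transferred compound for 2 h at 37 °C in the dark, then glutathione donor and nickel acceptor beads were added for 1 h before AlphaScreen reading.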
# Mito fusion act = qHTS Assay for Small Molecule Inhibitors of Mitochondrial Division or Activators of Mitochondrial Fusion | S. cerevisiae fusion-defective mutant growth rescue, CellTiterGlo 48 h | Potency, µM (top dose mostly 46.1 µM), for inactives: top-dose growth rescue (activation), hits mostly activators | 0.23% of 320,000 active | AID 485298, 2010; active = well fitted activation curve with a large enough effect; inconclusive = small, poorly fitted or top-dose-only effect; inactive = no such curve, though single readings can be large or run the other way; also: potency is read from the fitted curve at half-maximal effect; % of control where 0% means no effect; nearly all actives have a fitted effect of over 45% in size
#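 Temperature-sensitive fusion-defective S. cerevisiae (e.g. fzo1-1, mgm1-5) were grown with compound in YPEG medium (3% ethanol, 3% glycerol) for 48 hours at 37C. Growth rescue was measured as viability by CellTiterGlo luminescence after 10 minutes at ambient.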
# uPA generation = qHTS for Inhibitors of Cell Surface uPA Generation | cell surface uPA generation assay, qHTS | Potency, µM (top dose mostly 38.3 µM), without a hit: top-dose activity change, negative = inhibition, actives largely listed as inhibitors | 0.31% of 330,000 active | AID 540303, 2011; active = well fitted inhibition curve with a large enough effect; inconclusive = small, poorly fitted or top-dose-only effect; inactive = no such curve, though single readings can be large or run the other way; tested in mouse RAW 264.7 cells; also: potency is read from the fitted curve at half-maximal effect; % is scaled to controls: 0 for no effect and ±100 for the full control effect; nearly all actives have a fitted effect of over 55% in size
# MBNL1-CUG inh = qHTS Assay for Inhibitors of MBNL1-poly(CUG) RNA binding; Muscleblind-like protein 1 (Homo sapiens), Q9NR56; TR-FRET MBNL1-His/biotin-(CUG)12 binding, 665/545 ratio; Potency, µM (series often up to 57.5 µM), for the others: top-dose activity change, negative = inhibition, most hits filed as inhibitors; 0.036% of 280,000 active; AID 2675, 2010; active = well fitted inhibition curve with a large enough effect in the signal ratio, with a control signal flat, not every such curve was filed as active; inconclusive = small, poorly fitted or top-dose-only effect, or effect the other way, or a change in a side signal; inactive = no such curve, though single readings can be large or run the other way; the % refers to the signal ratio; also: potency is read from the fitted curve at half-maximal effect; % is scaled to controls: 0 for no effect and ±100 for the full control effect
# Target sequence (Q9NR56 whole entry, looked up): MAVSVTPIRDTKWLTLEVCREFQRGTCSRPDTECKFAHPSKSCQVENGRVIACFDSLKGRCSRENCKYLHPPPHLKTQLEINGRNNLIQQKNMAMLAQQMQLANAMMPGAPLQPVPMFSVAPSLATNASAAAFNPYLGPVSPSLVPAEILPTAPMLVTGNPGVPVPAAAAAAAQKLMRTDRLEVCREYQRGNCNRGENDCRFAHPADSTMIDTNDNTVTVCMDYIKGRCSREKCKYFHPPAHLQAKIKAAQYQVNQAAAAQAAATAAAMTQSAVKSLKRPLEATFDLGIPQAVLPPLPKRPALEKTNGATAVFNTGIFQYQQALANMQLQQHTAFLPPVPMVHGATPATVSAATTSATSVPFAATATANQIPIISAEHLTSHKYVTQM
#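 His-tagged MBNL1 binding to biotinylated (CUG)12 RNA was measured by TR-FRET using terbium anti-His antibody (0.055 ng/ul final) and streptavidin-XL665 (5 nM final). Compounds were titrated 92 nM to 58 uM; 60 min at room temperature.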
# Six1-Eya2 inh = qHTS Assay for Inhibitors of the Six1/Eya2 Interaction. AlphaScreen GST-Six1/His-Eya2 binding, biochemical; hits give low values. 0.56% of 360,000 active. Homeobox protein SIX1 (Homo sapiens) + Protein phosphatase EYA2 (Homo sapiens), …. activity change, % (test concentration not listed); also: % is scaled to controls: 0 for no effect and ±100 for the full control effect
#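 AlphaScreen luminescence read after one hour at 37 °C in darkness. Pin-transferred compounds met GST-Six1 and His-Eya2 protein (5X stock 250 nM/500 nM) plus glutathione donor and Ni-chelate acceptor beads (5X, 50 ug/mL).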
# Active calls of the source: *; ? = inconclusive; nt = no result given; ! = not confirmed by another sample; [ ] = another dose, or the depositor's remark. Shown are actives, neighbours in structure and some others; about 1.1% of the full set was active somewhere. Rule as the data show it, unless noted: active = activity change below about -65%; inconclusive = mostly about -30% to -63%; inactive = weaker than that.
SMILES,CtBP-E1A blk,Mito fusion act,uPA generation,MBNL1-CUG inh,Six1-Eya2 inh
Cc1cc(C)c2c(n1)sc1c(O)cc(=O)[nH]c12,-15,-1%,4%,10%,-71*
Cc1ccc(S(=O)(=O)N2CC3C(=O)C[C@@H](c4ccccc4)N(S(=O)(=O)c4ccccc4Cl)C3CC2c2ccccc2)cc1 (stereo not given in full),1,nt,nt,nt,-2
COc1cc2[nH]c(=O)n(CCCCCC(=O)N3CC=C(c4ccccc4)CC3)c(=O)c2cc1OC,-93*,-4%,-7%,2%,?
CC(C)NC(=O)C1(C)CSCC(=O)N1CCCn1ccnc1 (stereo not given),2,nt,nt,nt,-1
Cc1ccc(-n2c3c(cc(C(=O)Nc4cccc(Cl)c4)c2=O)C(=O)CC(C)(C)C3)cc1,nt,-6%,nt,nt,nt
COc1ccc2[nH]c(-c3ccc(C)cc3)cc(=O)c2c1,0,-5%,2.8µM*,13%,4
Cc1noc(C)c1C(=O)OC(C)C(=O)c1c[nH]c2ccccc12 (stereo not given),2,nt,nt,nt,-2
CCN1CCN(C(=O)c2cc3ccc(OC)cc3[nH]2)CC1,3,-2%,3%,?,1
COc1ccccc1NS(=O)(=O)c1cc(NC(=O)c2ccncc2)ccc1N1CCOCC1,-24,7%,4%,-25%,-21
Cc1cccc(CSc2nn3c(=O)c(C)nnc3s2)c1,-1,0%,-2%,7%,0
O=C1C(=Cc2cn(-c3ccccc3)nc2-c2ccc(OCc3ccc(Cl)cc3)cc2)SC(=S)N1CCS(=O)(=O)O,?,nt,nt,nt,-67*
COc1cc(OC)cc(C(=O)Nc2ccc3nc4n(c(=O)c3c2)CCCCC4)c1,-23,-5%,-28%,-6%,-12
Cc1c(/C=N/NC(=O)c2ccc(O)cc2)c2ccccn2c1C(=O)c1ccc(F)cc1,-78*,0%,-7%,10%,-70*
NS(=O)(=O)c1ccc(N=Nc2c(O)ccc3ccccc23)cc1,1,-1%,-3%,?,-16
COc1ccc(C(=O)Nc2nc3ccccc3[nH]2)cc1OC,-6,11%,nt,?,-10
CCc1nc2oc3ccc(C)cc3c(=O)c2cc1C(=O)OC,7,9%,3%,10%,4
O=Cc1ccc2ccc3cccnc3c2n1,-93*,-18%,-1%,9%,-69*
Cc1cc(C)c2[nH]c(=O)c(CN(Cc3nnnn3C3CCCC3)C3CCCCC3)cc2c1,2,-1%,14%,3%,4
O=C(Nc1ccc2ccccc2c1)C(c1ccccc1)n1c(=O)c(-c2cc3ccccc3[nH]2)nc2ccccc21 (stereo not given),20,nt,nt,nt,33
COc1ccc(C(=O)Nc2nc3ccccc3[nH]2)cc1S(=O)(=O)N1CCCC1,-70*,-2%,0%,-5%,?
COc1cc(N(C)C)ccc1C=c1c2ccccc2n2c1cc(-c1ccccc1)[n+]2C,-80*,nt,-12%,nt,-80*
O=c1cc(-c2ccccc2Cl)oc2cccc(O)c12,nt,1%,-7%,7%,-1
O=C1NC(=O)/C(=C/c2ccc(-c3ccc(F)cc3O)o2)S1,nt,4.6µM*,nt,nt,nt
COc1ccccc1NC(=O)N(C)C[C@@H]1OCc2cnnn2CCCC(=O)N([C@@H](C)CO)C[C@@H]1C,-1,nt,nt,nt,9
O=C(Nc1ccc2nc3n(c(=O)c2c1)CCCC3)c1cncc(Br)c1,-65*,nt,11%,nt,?
SMILES,CtBP-E1A blk,Mito fusion act,uPA generation,MBNL1-CUG inh,Six1-Eya2 inh
CCOC(=O)C1=C(C)N=c2s/c(=C/c3cccc([N+](=O)[O-])c3O)c(=O)n2C1c1ccccc1 (stereo not given),-80*,18%,3%,?,-71*
Cc1onc(-c2ccccc2)c1C(=O)OCC(=O)c1ccc(F)cc1,8,nt,nt,nt,15
COc1ccc(-c2nn(-c3ccccc3)cc2/C=C2/SC(=S)N(CCC(=O)O)C2=O)cc1,-8,12%,1%,5%,-16
Cc1sc2nc(C3CC3)nc(SCC(=O)N3CCc4ccccc4C3)c2c1C,2,13µM*,-10%,-6%,0
O=C1C2=C(C(=O)c3ccccc31)C1O[C@](CCCCN3C(=O)c4ccccc4C3=O)(Cc3ccccc31)O2,nt,-4%[9.22 µM],nt,15%[11.5 µM],nt
O=C(COC(=O)c1ccccc1Cl)Nc1cccc(S(=O)(=O)N2CCCCC2)c1,2,nt,nt,nt,-5
COC(=O)C[C@H]1CC[C@H](NC(=O)Nc2ccccc2)[C@@H](CO)O1,11,nt,nt,nt,0
Fc1ccc(-c2nnc3n2CCCCC3)cc1,-2,16µM*,3%,0%,-4
O=S(=O)(c1ccccc1)N1CCN(c2nnnn2-c2ccccc2)CC1,2,4%,1%,0%,3
Cn1cc(CN2CCCC(C(=O)Nc3ccc(-c4cccc(F)c4)cc3)C2)cn1 (stereo not given),nt,-6%,8.9µM*,-10%,0
COc1cccc(/C=N/NC(=O)CNC(=O)c2cccs2)c1O,-89*,-2%,0%,10%,-85*
Cc1ccc(CCNC(=O)c2c[nH]c3ccc(S(=O)(=O)Nc4cccc(C(F)(F)F)c4)cc3c2=O)cc1,nt,1%,nt,nt,nt
CCC(C(=O)Nc1ccc(C)cc1)c1ccccc1 (stereo not given),9,-6%,2%,-8%,-12
Nc1sc(Cc2ccccc2)cc1C(=O)NC1CCCCC1,-13,nt,nt,nt,3
Cc1c(C#N)c(NC(=O)CCl)n(Cc2ccccc2)c1C,-12,4%,-10%,-1%,-3
COc1c(O)cccc1/C=N/NC(=O)Cn1ccnc1C,nt,-3%,?,15%,-93*
O=C1NC(=O)C(Cc2cccc(Oc3ccccc3)c2)S1 (stereo not given),8,11µM*,1%,6%,-1
CCCCc1ccc(-c2nn[nH]n2)nc1,?,nt,nt,nt,-81*
CC(C)[C@@H](CO)NC(=O)c1ccc2c3n(nc2c1)-c1ccccc1CO3,0,-88%,1.3µM*,?,0
COc1ccc(-c2cc(=O)oc3c(C)c(OC(C)C(C)=O)ccc23)cc1 (stereo not given),-3,22µM*,8%,?,-17
O=C(CCN1CCN(c2ccccc2)CC1)N/N=C/c1ccccc1O,7,7%,-18%,-1%,-70*
O=c1[nH][nH]c2c1[C@H](c1ccc(F)cc1)O[C@H](CCc1ccccc1)C2,-21,nt,nt,nt,5
CCn1c(SCc2nc3sc(C(=O)O)c(C)c3c(=O)[nH]2)nc2ccccc21,-8,3%,3%,4%,-68*
Cc1ccc(-c2nnc(NC3CCCC3)s2)cc1,7,2%,-3%,5%,8
COc1ccc(CNC(=O)c2ccc(N3CCC4(CC3)CC(c3ccc(Cl)cc3)=NO4)c(NC(=O)Cc3ccc(F)cc3)c2)cc1,5,nt,21%,nt,10
